Source: PubChem
TRPV1 potentiator: enhances activation of the human vanilloid receptor TRPV1; 320,000 compounds, 0.02% hits; potentiation, % at 8.33 µM; TRPV1-expressing cells, Fluo-8 calcium influx, capsaicin EC20 potentiation; Q8NER1; in the data active means potentiation above about 80%; inconclusive means between about 30% and that limit; further: 0% is about no effect
Target sequence (Q8NER1 whole entry, looked up): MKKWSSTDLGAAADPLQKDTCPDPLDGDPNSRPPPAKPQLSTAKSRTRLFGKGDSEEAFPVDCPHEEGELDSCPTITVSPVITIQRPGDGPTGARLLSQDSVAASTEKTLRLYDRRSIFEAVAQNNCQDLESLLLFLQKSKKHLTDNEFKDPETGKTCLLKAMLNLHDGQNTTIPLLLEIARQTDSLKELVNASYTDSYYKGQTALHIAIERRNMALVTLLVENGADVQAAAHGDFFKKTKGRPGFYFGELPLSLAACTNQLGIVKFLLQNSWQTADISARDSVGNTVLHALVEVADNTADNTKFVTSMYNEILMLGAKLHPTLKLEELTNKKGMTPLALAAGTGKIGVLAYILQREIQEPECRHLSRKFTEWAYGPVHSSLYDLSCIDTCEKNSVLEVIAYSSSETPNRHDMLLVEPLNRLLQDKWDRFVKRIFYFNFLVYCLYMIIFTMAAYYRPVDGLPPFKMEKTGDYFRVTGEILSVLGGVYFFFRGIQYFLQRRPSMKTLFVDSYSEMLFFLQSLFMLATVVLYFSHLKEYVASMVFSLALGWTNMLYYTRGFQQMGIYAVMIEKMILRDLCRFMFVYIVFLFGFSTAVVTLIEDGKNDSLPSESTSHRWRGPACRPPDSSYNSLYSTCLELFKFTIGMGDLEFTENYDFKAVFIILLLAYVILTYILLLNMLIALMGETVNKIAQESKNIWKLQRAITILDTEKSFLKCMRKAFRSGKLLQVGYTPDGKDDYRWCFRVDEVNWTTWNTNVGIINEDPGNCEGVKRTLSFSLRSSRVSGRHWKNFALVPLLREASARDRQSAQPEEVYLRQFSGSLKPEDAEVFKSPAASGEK
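Cells expressing TRPV1 were dye-loaded with Fluo-8 and read kinetically: 10 s baseline, 3 min after compound (agonist portion), then 2 min after EC20 capsaicin (allosteric enhancer portion). Calcium-bound dye fluorescence at 480/520 nm.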
hERG WT inh: blocks the wildtype human KCNH2 potassium channel; activity change, % at 1.84 µM; Q12809; 340,000 compounds, 0.37% hits; U2OS, BacMam KCNH2, thallium flux FluxOr; stronger effect = lower value;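 active means maximum activity change below -70%; inconclusive means maximum activity change between -70% and -50%; inactive means maximum activity change above -50%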; further: on the % scale 0 is the no-effect control and ±100 the full control effect
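U2OS cells were transduced with wild-type KCNH2 virus (2.03 x 10^8 / mL) for 4 h at room temperature, then cultured overnight at 37 C. Thallium flux was read with FluxOr dye. Rate constants were normalized to DMSO controls.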
TRPV1 ag: activates the human vanilloid receptor TRPV1; Q8NER1; TRPV1-expressing cells, Fluo-8 calcium influx, agonist mode; activation, % at 8.33 µM; 320,000 compounds, 0.19% hits; in the data active means activation above about 80%; inconclusive means between about 30% and that limit; further: 0% is about no effect
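TRPV1-expressing cells were cultured overnight at 35.5C and loaded with Fluo-8 calcium dye for 40 to 90 min at room temperature. After a 10 s baseline, compound was added and calcium influx was read kinetically for 3 min (ex 480/em 520 nm).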
KCNH2 3.1 block: inhibitors of human KCNH2 3.1 potassium channel isoform; U2OS KCNH2 3.1, thallium flux FluxOr; stronger effect = lower value; activity change, % (tested at about 1.8 µM); 340,000 compounds, 0.95% hits;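 active means maximum activity change below -70%; inconclusive means maximum activity change from -70% to -50%; inactive means maximum activity change above -50%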;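 further: thallium influx rate constant from kinetic fluorescence after stimulation buffer; on the % scale 0 is the no-effect control and ±100 the full control effect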
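FluxOr-based Tl+ influx in U2OS cells transduced with KCNH2 3.1 virus; rate constants normalized to DMSO controls.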
ClpP mod: qHTS Assay for Activators of ClpP | purified B. subtilis ClpP, FRET peptide cleavage, 20 min | Potency, µM (highest dose often 57.5 µM), inactives show at the top dose activity change, negative = active | 340,000 compounds, 1.9% hits | AID 651965, 2013; active means well fitted falling curve with a large enough effect; inconclusive means small, poorly fitted or top-dose-only effect; inactive means no such curve, though single readings can be large or run the other way; further: potency means the concentration at half of the fitted maximal effect; the source files actives as falling curves though it sought activators and does not explain the sign; nearly all actives have a fitted effect of over 65% in size
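Purified B. subtilis ClpP, 10 microg/mL final in Tris/HCl pH8 with KCl, BSA, glycerol and Tween-20, cleaved an Abz/nitrotyrosine-quenched decapeptide. Fluorescence (ex 320, em 430) was read at 0 and 20 min at room temperature. Delta was normalized to 5.8 microM ADEP and DMSO/no-enzyme controls.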
p53 reactivation: mutant p53 re-activation in reporter cells. 320,000 compounds, 0.063% hits. Potency, µM (top dose mostly 92.2 µM), without a hit: at the highest dose activity change, positive = activation, actives largely listed as activators. H1299 p53-A138V BP100-luciferase reporter, luminescence, 24 h; active means well fitted activation curve with a large enough effect; inconclusive means small, poorly fitted or top-dose-only effect; inactive means no such curve, though single readings can be large or run the other way; further: potency means the concentration at half of the fitted maximal effect; % of control where 0% means no effect; nearly all actives have a fitted effect of over 45% in size
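p53-null H1299 cells stably carrying temperature-sensitive p53-A138V and a BP100-luciferase reporter were pinned with compounds (4-point, 1:5 series) and held 24 hrs at 37 deg C. Luminescence was read 10 min after detection reagent.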
* marks the source's active call; other numbers are inactive results; ? = inconclusive; . = not tested or not shown. Most compounds without a hit are left out; they make up all but 2.6% or so of the library.

SMILES	TRPV1 potentiator	hERG WT inh	TRPV1 ag	KCNH2 3.1 block	ClpP mod	p53 reactivation
CCN(CC)C(=O)c1ccc(NC(=O)CCn2nc(-c3ccc(Cl)cc3)c3ccccc3c2=O)cc1	.	.	.	.	-3%	.
Cc1cccc(NP(=O)(Oc2ccccc2)Oc2ccccc2)c1C	-1	-242*	17	-7	0%	-4%
CCOC(=O)C1(CCOc2ccccc2)CCN(C2Cc3ccccc3C2)CC1	1	-11	2	-121*	.	0%
O=C(CCS(=O)(=O)c1ccccc1)Nc1nnc(-c2ccco2)o1	-9	-25	1	-3	-1%	-47%
Cc1ccc(-c2cc(C(F)F)n3ncc(C(=O)N4CCc5ccccc5C4)c3n2)cc1	-4	-23	2	-3	?	-1%
O=S1(=O)CC2(N3CCOCC3)CCCCCCC21 (centres undefined)	-1	-5	5	3	0%	-10%
Cn1c(O)c(/C=C/C=Nc2ccccc2)c(=O)n(C)c1=O	-12	-88*	14	1	-3%	10%
CCOC(=O)c1ccc(N=C(CC)c2c(O)n(C)c(=O)n(C)c2=O)cc1	6	-2	-1	-5	25µM*	1%
COc1ccc(NP(=O)(Oc2ccc(Cl)cc2)Oc2ccc(Cl)cc2)cc1OC	5	-30	3	-113*	2%	1%
CCOc1ccc(Nc2ncnc3c2nnn3Cc2ccccc2)cc1	-9	-5	-1	-22	44%	.
CC(Cc1ccccc1)NCC(=O)Nc1cc(N(C)C)nc2ccccc12 (centres undefined)	-16	2	17	-100*	.	-16%
COc1cc([C@@H]2c3cc4c(cc3[C@@H](O)C3COC(=O)C32)OCO4)cc(OC)c1O (some centres undefined)	.	.	.	.	-1%	.
Cc1ccc(N2C(=O)NC(=O)/C(=C\c3cc(C)n(-c4cc(C(=O)O)cc(C(=O)O)c4)c3C)C2=O)cc1	1	-97*	-1	-4	-1%	2%
Fc1cccc(-c2ccc3c(c2)CN(c2cccc(Cl)c2)Cc2cnnn2-3)c1	.	.	.	.	32µM*	.
C=CCCC1(CC)C(=O)NC(=S)NC1=O	.	7	.	26	1%	.
COc1ccc(CN2CC=C(c3ccc(F)cc3)CC2)cc1Br	-3	11	2	-139*	.	.
Nc1ncnc2c1ncn2[C@@H]1O[C@@H]2COP(O)(=S)O[C@H]2[C@H]1O (some centres undefined)	.	.	.	.	-1%	.
O=C(c1cc(-c2ccc(Cl)cc2)n(-c2ccc(Cl)cc2Cl)n1)N1CCOCC1	-9	-49	?	-104*	-1%	-7%
O=[N+]([O-])c1ccccc1Cl	0	.	-3	.	0%	.
CCOC(=O)c1ccc(NC(=O)c2sc3nc4c(cc3c2N)N2CCC4CC2)cc1	.	.	.	.	-20%	.
Oc1ccc2c3c1O[C@H]1c4[nH]c5ccccc5c4C[C@@]4(O)[C@@H](C2)N(CC2CC2)CC[C@]314	7	34	2	-70*	-2%	4%
O=S(=O)(c1cc(Cl)cc(Cl)c1)N1Cc2cc(-c3cccc(F)c3)ccc2-n2nncc2C1	.	.	.	.	-2%	.
Oc1ccc2c3c1O[C@H]1c4[nH]c5ccccc5c4C[C@@]4(O)C(C2)N(CC2CC2)CC[C@]314	1	.	-4	.	.	.
O=S1(=O)CC2(N3CCOCC3)CCCCC21 (centres undefined)	-6	-15	6	-94*	0%	3%
CCN1CC2(COC(=O)c3ccccc3N)CCC(OC)C34C5CC6C(OC)CC(O)(C5C6OC)C(O)(C(OC)C23)C14 (centres undefined)	0	-6	0	-22	16µM*	-4%
SMILES	TRPV1 potentiator	hERG WT inh	TRPV1 ag	KCNH2 3.1 block	ClpP mod	p53 reactivation
CCN1CCN(C(=O)COc2ccc3c(c2)C(=O)CC2(CCN(C(C)=O)CC2)O3)CC1	1	0	-4	-5	32µM*	-3%
O=C(Nc1ccc2nc(SCC(=O)N3CCCc4ccccc43)sc2c1)c1cccc(F)c1	.	.	.	.	13µM*	.
CC1CCCN(CC(=O)N2CCCc3ccccc32)C1 (centres undefined)	-35	1	-4	5	0%	0%
Nc1ccccc1C(=O)OC1CSC1	-26	-33	-12	-5	28µM*	-4%
CN1CC=C2C(C#N)=C(N)C(C#N)(C#N)C(c3ccncc3)C2C1 (centres undefined)	-40	18	6	4	28µM*	-6%
COc1ccccc1CC(=O)Nc1ccc2c(c1)OC1(CCCC1)O2	.	-4	.	-12	.	?
COc1ccc(C(=O)CN2CCOCC2)cc1	.	.	.	.	-3%	.
Cc1ccc(N2C(=O)NC(=O)/C(=C\c3cc(C)n(-c4ccc(C(=O)O)cc4)c3C)C2=O)cc1	3	-4	-5	?	.	1%
C=CCC1(CCCCC)C(=O)NC(=S)NC1=O	.	-82*	.	9	-1%	.
Nc1c(C(=O)Nc2ccc(OC(F)(F)F)cc2)sc2nc3c(cc12)N1CCC3CC1	.	.	.	.	4%	.
CC1(C)CC(=O)c2cc(OCC(=O)N3CCN(Cc4ccccc4)CC3)ccc2O1	-11	-3	10	-5	.	0%
C[C@H]1O[C@@H](O[C@H]2[C@@H](O)C[C@@H](O[C@H]3[C@@H](O)C[C@H](O[C@H]4CC[C@@]5(C)[C@H](CC[C@@H]6[C@@H]5CC[C@]5(C)[C@@H](C7=CC(=O)OC7)CC[C@]65O)C4)O[C@@H]3C)O[C@@H]2C)C[C@H](O)[C@@H]1O	.	.	.	.	1%	.
Cc1cc(N(CCCl)CCCl)ccc1C=NNC(=O)Cc1cc(=O)oc2cc(O)ccc12	.	2	.	-32	28µM*	.
Cc1cc(C)c(C(=O)CN2CCOCC2)c(C)c1	3	3	-3	2	32µM*	-39%
ClCCN(CCCl)c1ccc(C=Nc2ccc(/C=C/c3ccncc3)cc2)cc1	.	.	.	.	-16%	.
CCOC(=O)c1cccc(NC(=O)c2cnc(N3CCCCC3)c3ccccc23)c1	.	.	.	.	28µM*	.
CCOC(=O)C1(CCOc2ccccc2)CCN(C(C)CSC)CC1 (centres undefined)	-6	17	7	-10	1%	-3%
Nc1cccc2cccc([N+](=O)[O-])c12	.	-12	.	-8	16µM*	.
Nc1ccccc1C(=O)c1ccccc1	-9	-4	3	11	0%	-1%
CCN(CC)c1ccc(CN2CC=C(c3ccc(F)cc3)CC2)cc1	-8	29	0	-24	-2%	1%
COC(=O)C1=C(c2ccc(C(C)=O)cc2)C[C@@H]2CC[C@H]1N2C(=O)N1CCCC1	-5	2	-4	-90*	2%	1%
C#CCOc1ccc(OC)cc1C(c1c(C)[nH][nH]c1=O)c1c(C)[nH][nH]c1=O	-17	-5	1	10	.	-52%
